Only some compounds are listed: those with a hit (about 1.4% of all), similar ones and a draw of the others.
MenB inh: Mtb MenB enzyme inhibition | AID 540299 | 100,000 tested, 0.43% active | inhibition, % (test concentration not listed) | P9WNP5 | MenB enzyme assay, absorbance read-out; in the data active = inhibition above about 21%, passing the limit was not always enough
Target sequence (P9WNP5 whole entry, looked up): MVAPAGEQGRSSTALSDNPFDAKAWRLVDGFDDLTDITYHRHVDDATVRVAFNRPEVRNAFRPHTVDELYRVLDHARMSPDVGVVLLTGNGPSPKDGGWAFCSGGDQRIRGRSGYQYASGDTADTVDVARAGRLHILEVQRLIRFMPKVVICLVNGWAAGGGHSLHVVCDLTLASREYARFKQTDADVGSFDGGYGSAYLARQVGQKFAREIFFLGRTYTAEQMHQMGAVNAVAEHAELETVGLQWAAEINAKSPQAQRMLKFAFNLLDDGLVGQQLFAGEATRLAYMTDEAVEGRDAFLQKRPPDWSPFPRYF
AID504770: E. coli YBA685 growth inhibition, screen for V. cholerae RctB inhibitors; AID 504770; 130,000 tested, 0.27% active; z-score (no concentration beside the values); E. coli YBA685 rctB-dependent plasmid, OD600 growth, 3 h; stronger effect = lower value; in the data active = z-score below about -2, passing the limit was not always enough
Polio RdRp inh: poliovirus RNA polymerase inhibition; P03300; poliovirus polymerase elongation, fluorescence polarization; stronger effect = lower value; % elongation, % (compound at 16.7 µg/mL); 150,000 tested, 0.66% active; in the data active = % elongation below about 90%
MbtI inh: MbtI salicylate synthase inhibition; P9WFX0; purified MbtI enzyme, fluorescence intensity read-out; inhibition, % (test concentration not listed); 100,000 tested, 0.89% active; AID 493033; in the data active = inhibition mostly above about 56%, no sharp cut-off; inactive = mostly below about 77%
* hit, by the source's call; i = inactive; · = no result given.

SMILES	MenB inh	AID504770	Polio RdRp inh	MbtI inh
NCc1ccc(C(=O)O)o1	-21.7	0.75	100.0	-7.3
O=C(Cc1nc2ccccc2[nH]1)NCc1ccc(Cl)cc1	·	-0.65	102.0	-12.4
COc1ccc(C(=O)c2nc3ccccc3n2C(C)C)cc1OC	-16.9	-4.6*	101.0	-3.8
O=c1[nH]nc(SCc2cccc3ccccc23)c(=O)[nH]1	-18.8	2.8	100.0	51.2*
Cn1c(CCC(=O)NCc2ccc(F)cc2)nc2cc(S(=O)(=O)N3CCCCC3)ccc21	-2.8	0.35	·	18.4
Cc1cc(C)nc(S/C=C/C(=O)c2ccc(Cl)cc2)n1	-5.4	-0.65	108.0	-8.3
O=S(=O)(Nc1ccccc1-c1ccccc1)c1cccs1	51.9*	2.7	104.0	5.4
C=CCSc1ncc2c(=S)[nH]c(=S)[nH]c2n1	-102.5	-0.2	93.0	56.1*
CCN(CC)C(=O)c1sc(NC(=S)N(C)Cc2cn(CC)nc2C)c(C(=O)OC)c1C	-9.8	2.1	100.0	10.9
C=CCNC(=O)c1cc(-c2ccc(OC)cc2)on1	-9.4	-0.2	101.0	-10.7
CCN(CC)C(=O)c1sc(NC(=O)C(C)Sc2nc(-c3ccccc3)cc(C(F)(F)F)n2)c(C(=O)OC)c1C (stereo not drawn)	·	·	84.0*	·
Cc1[nH]c2ccccc2c1C(c1ccccn1)N1CCN(CCO)CC1 (stereo not drawn)	·	0	103.0	18.2
O=c1[nH]c(CSc2ccccn2)nc2ccsc12	-21.8	0.65	128.0	96.5*
CCC(C)N1CCN(Cc2cc(OC)c(OC)cc2OC)CC1 (stereo not drawn)	36.5*	1.6	102.0	3.8
COCCNC(=S)c1ccc(N(C)C)cc1	-51.9	-0.35	101.0	61.6*
COC(=O)CCC(=O)Nc1sc(C)c(C)c1C(N)=O	·	0.2	·	·
Cc1cccc(NC(=O)c2ccccc2)c1C(=O)O	·	-0.1	·	·
CCN(CC)S(=O)(=O)c1ccc(N2CC(C(=O)Nc3ccc4c(c3)OCO4)CC2=O)cc1 (stereo not drawn)	-23.5	-0.1	102.0	-0.4
COc1ccc2nc(N=C(N)N)nc(C)c2c1	4.5	0.7	65.0*	·
CCc1ccc(-c2nc(SCC(N)=O)n[nH]2)cc1	3.1	-0.25	100.0	33.0
COc1ccc(CC(CN)c2ccccc2)cc1 (stereo not drawn)	36.0*	1.05	102.0	1.2
O=C1c2ccccc2C(=O)c2c1oc1c3c(ccc21)OCN(C1CCS(=O)(=O)C1)C3 (stereo not drawn)	-7.9	-1.35	87.0*	-5.4
O=C(O)c1ccc(NC(=O)c2cn(-c3ccccc3)nc2-c2cc3ccccc3o2)cc1	-14.4	-0.25	101.0	-0.1
O=S(=O)(NC1c2ccccc2Oc2ccccc21)c1ccc2ccccc2c1	-18.6	-0.95	106.0	·
COC(=O)c1ccc(NC(C)=O)c(C(=O)OC)c1	·	-0.1	·	·
SMILES	MenB inh	AID504770	Polio RdRp inh	MbtI inh
O=c1c2c(-c3ccccc3)csc2nc2n1CCC2	-1.2	0.15	106.0	·
O=c1[nH]nc(SCc2ccccc2)c(=O)[nH]1	·	0.05	·	0.8
O=C1C(NS(=O)(=O)c2ccccc2)=C/C(=N\S(=O)(=O)c2ccc(F)cc2)c2ccccc21	0.0	-0.85	78.0*	-2.1
OC(c1ccco1)c1nccc2ccccc12 (stereo not drawn)	-15.7	-0.9	101.0	3.0
CCNC(=O)CSc1nnc(-c2cc(OC)c(OC)c(OC)c2)o1	-0.5	-6.1*	105.0	0.1
Cc1cccc(Cc2cnc(NC(=O)CN3CSCC3=O)s2)c1	-31.5	1.85	114.0	3.0
Oc1ccc(C(=S)N2CCCCCC2)cc1	-24.0	0.35	97.0	83.8*
CCO/C=C1\C(=O)N(Cc2ccccc2)C(=O)c2ccccc21	·	1.15	62.0*	-5.3
Cc1c2c(=O)n(-c3ccccc3)[nH]c2cc(=O)n1CCc1ccccc1	-48.2	2.4	106.0	1.3
COc1cc(NC(=O)Nc2ccccc2C)cc(OC)c1	8.4	0.15	102.0	5.8
O=C1CC(=O)c2ccc3c4c(ccc1c24)C(=O)CC3=O	-251.6	-0.1	90.0	92.8*
CN(C)S(=O)(=O)c1ccc(/C(O)=C2\C(=O)C(=O)N(Cc3cccnc3)C2c2cccnc2)cc1 (stereo not drawn)	34.4*	1.2	102.0	1.5
CCOC(=O)c1sc(S(C)=O)c2c1CCCC2=O (stereo not drawn)	18.9	-0.25	98.0	63.3*
Cc1nn(-c2ccccc2)c2c1CC1(C(=O)NC(=O)c3ccccc31)C1CCCN21 (stereo not drawn)	11.1	1.55	83.0*	34.6
COc1ccccc1NS(=O)(=O)c1ccc2oc(=S)n(CN(C)CCC#N)c2c1	-18.2	-0.3	85.0*	4.6
O=C(Nc1ccccc1)c1cc(Cl)ccc1O	·	-2.65*	104.0	-143.8

From PubChem BioAssay
